Screening results from PubChem BioAssay.
This is a sample that favours compounds with a hit; in the whole collection about 2.4% have one here.
CHO-K1 Ca antag = M1 antagonist counterscreen hit in parental CHO-K1 cells; inhibition, % at 3 µM; actives 0.6% (n = 360,000); AID 602250; ATP-induced calcium, Fluo-8 fluorescence;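 active means inhibition above a per-plate cutoff, the plate's mean sample inhibition plus 3 SD, cut at about 24% in these data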;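 further: 0% = DMSO plus EC80 ATP and 100% = DMSO alone without ATP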
M1 PAM = positive allosteric modulators of human M1 muscarinic receptor; activation, % at 3 µM; CHO-K1 hM1, Fluo-8 calcium fluorescence, ACh EC20; 0% = ACh EC20, 100% = maximal ACh; P11229; actives 0.088% (n = 360,000); in the data active means activation above about 19%, passing the limit was not always enough
Target sequence (P11229 whole entry, looked up): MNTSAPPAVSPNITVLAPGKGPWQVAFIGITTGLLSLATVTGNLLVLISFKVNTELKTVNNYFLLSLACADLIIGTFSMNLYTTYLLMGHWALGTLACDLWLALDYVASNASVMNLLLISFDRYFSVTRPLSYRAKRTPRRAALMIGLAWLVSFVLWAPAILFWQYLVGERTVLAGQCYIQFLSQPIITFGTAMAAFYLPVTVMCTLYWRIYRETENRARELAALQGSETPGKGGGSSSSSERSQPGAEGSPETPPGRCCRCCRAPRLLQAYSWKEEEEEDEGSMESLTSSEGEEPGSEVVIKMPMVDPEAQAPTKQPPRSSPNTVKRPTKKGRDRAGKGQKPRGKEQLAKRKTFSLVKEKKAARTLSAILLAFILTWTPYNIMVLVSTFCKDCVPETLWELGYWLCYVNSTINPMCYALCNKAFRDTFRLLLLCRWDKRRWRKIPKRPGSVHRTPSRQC
CHRM1 antagonist = antagonists of human M1 muscarinic receptor; actives 1.3% (n = 360,000); AID 588852; inhibition, % at 3 µM; CHO-K1 hM1, Fluo-8 calcium fluorescence, ACh EC80 antagonist; P11229;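 active means percent inhibition above its own plate's cutoff, namely the mean of that plate's compound wells plus 3 SD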;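 further: peak over basal fluorescence ratio during 140 s after agonist addition; 0% = ACh EC80 plus DMSO and 100% = DMSO alone without agonist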
CHRM1 agonist = human M1 muscarinic receptor agonism. actives 0.33% (n = 360,000). activation, % at 3 µM. P11229. AID 588814. CHO-K1 hM1, Fluo-8 calcium fluorescence, agonist mode; 0% DMSO, 100% acetylcholine EC100;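 active means activation above the run's mean compound activation plus 3 SD, cut at about 16% in these data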;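 further: peak over basal fluorescence ratio within a 140 s kinetic read after compound addition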
CHO-K1 Ca ag = counter-screen for M1 agonists: effect in parental CHO-K1 cells. Fluo-8 calcium fluorescence; scaled to maximal ATP response, vehicle zero. activation, % at 3 µM. actives 0.48% (n = 360,000). AID 602248; in the data active means activation above about 15%;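 further: untransfected CHO-K1 host cells lacking M1 receptor as counterscreen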
CHO-K1 Ca PAM = M1 PAM counterscreen hit in parental CHO-K1 cells; ATP EC20, Fluo-8 calcium fluorescence; 0% at ATP EC20, 100% at ATP max; activation, % at 3 µM; actives 0.02% (n = 360,000);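 active means activation above the run cutoff, the mean activation of all test compounds plus 3 SD, cut at about 40% in these data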;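 further: peak over basal fluorescence ratio in a 140 s read after ATP addition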
Starred values were filed as active, the others as inactive; . = not tested or not shown.

SMILES | CHO-K1 Ca antag | M1 PAM | CHRM1 antagonist | CHRM1 agonist | CHO-K1 Ca ag | CHO-K1 Ca PAM
O=c1sc2ccccc2c(N2CCCC2)c1[N+](=O)[O-] | 1 | 8 | -8 | 3 | 0 | 4
CCN(CC)C(=O)C1=C(C)N(CCCOC)C(=O)C(CC(=O)NCCc2ccccn2)C1 (configuration not stated) | 30* | 5 | -7 | -4 | 0 | -12
CCCCC(=O)Nc1ncc(S(=O)(=O)c2ccc([N+](=O)[O-])cc2)s1 | -2 | 11 | -4 | 23* | 9 | 16
CCN(c1ccccc1)S(=O)(=O)c1cc(C(=O)NCC(c2ccc(OC)cc2)N(C)C)ccc1C (configuration not stated) | -16 | -10 | 55* | 36* | 2 | 15
CN1CCN(c2ccc(NC(=O)c3cccc(S(=O)(=O)N4CCCC4)c3)cc2)CC1 | 2 | -26 | 47* | -8 | 0 | -9
CCN(CC)c1ccc(/C=C/C(=O)C2C(=O)C=C(C)OC2=O)cc1 (configuration not stated) | 44* | -37 | 56* | 134* | 50* | -20
Cc1ccc(N(CC(=O)N2CC(=O)Nc3ccccc32)S(=O)(=O)c2ccc3c(c2)OCCO3)cc1 | 29* | 6 | -2 | -3 | 0 | -3
COc1ccc(OC)c(/C=C/C(=O)Nc2cccc(S(=O)(=O)NC3=NCCCCC3)c2)c1 | -11 | 0 | -3 | -4 | 3 | -5
COc1cccc2cc(C(=O)NCc3ccccc3Cl)c(=O)oc12 | 6 | 9 | -8 | -1 | 15* | 11
Cc1cc(C)c(NC(=O)CSc2nc(=O)n3cc(C)ccc3n2)c(C)c1 | -1 | 4 | -15 | 1 | 0 | -1
CCCCC(=O)N1CCCC(C(=O)OCC)C1 (configuration not stated) | 3 | -7 | 1 | 26* | 0 | 7
COc1ccc(CNc2ccc(Cl)cc2)cc1Cn1ccnc1 | 7 | -1 | -2 | 17* | 4 | 18
Cc1cc(C)n2c(Nc3ccc4c(c3)OCCO4)c(-c3ccccc3)nc2n1 | -16 | 0 | 12 | -1 | 0 | 18
CC(=O)c1c(C)[nH]c(C(=O)OCc2ccccc2)c1C | 20 | -3 | 4 | 0 | 2 | -15
CC(O)c1c(-c2ccccc2)nn(C)c1Cl (configuration not stated) | 28* | 1 | 0 | -7 | 0 | -13
CCCC1(C(=O)OC)NC(c2ccc(OC)c(OC)c2)C2C(=O)N(c3ccc4c(c3)OCO4)C(=O)C21 (configuration not stated) | 15 | 3 | 2 | 1 | 0 | -6
CCn1cc(S(=O)(=O)CC(=O)Nc2cc(C)on2)c2ccccc21 | -3 | -5 | 18 | -1 | 1 | 16
O=C(CCS(=O)(=O)c1ccc(Cl)cc1)NCCN1C(=O)S/C(=C\c2ccccc2F)C1=O | 13 | -12 | 15 | -4 | 13 | -7
Cc1ccc(/C=N/NC(=O)c2ccccc2OCc2ccc(F)cc2)o1 | -19 | 17 | -15 | -3 | 6 | 43*
O=C(NCc1ccco1)c1ccc(S(=O)(=O)N2CCOCC2)cc1 | -6 | -3 | 13 | -2 | 0 | 1
COc1ccccc1N(C)S(=O)(=O)c1ccc(C(=O)N(C)Cc2ccc(OC(F)F)cc2)cc1 | 13 | -14 | 27* | 0 | 10 | -20
NCC(O)c1ccc(O)c(O)c1 (configuration not stated) | -1 | 3 | -29 | -1 | 0 | 7
CC(=O)Nc1ccc(N/C(N)=N/c2nc(C)cc(C)n2)cc1 | 13 | 2 | -3 | -13 | 0 | -8
CC(Nc1nc(-c2ccncc2)nc2ccccc12)c1ccccc1 (configuration not stated) | -3 | -8 | 17 | -7 | 0 | -8
Cc1cccc(C(=O)NCC(=O)N2CCN(c3ccc(Cl)cc3)CC2)c1 | -13 | 1 | 3 | 0 | 16* | 12
SMILES | CHO-K1 Ca antag | M1 PAM | CHRM1 antagonist | CHRM1 agonist | CHO-K1 Ca ag | CHO-K1 Ca PAM
O=C(Nc1ccccc1)Nc1nc(-c2ccc(F)c(F)c2)cs1 | 20 | -6 | 18 | 5 | 16* | -5
O=C(Nc1ccccc1)N1CCN(c2nc(-c3ccccc3)ns2)CC1 | 18 | -17 | 32* | 3 | 10 | -25
Cc1ccc(NC(=O)CCCN2C(=S)NC(C)(C)CC2C)cc1 (configuration not stated) | -17 | 8 | -1 | -3 | 0 | 0
COc1ccc(C2NC(=O)NC(C)=C2C(=O)OC2CCCCC2)cc1OC (configuration not stated) | 9 | 4 | -10 | 1 | 0 | 8
COc1ccccc1-c1ccc2nnc(SCC(=O)N3CCCC3)n2n1 | 8 | 16 | 2 | 4 | -1 | -1
O=C(Nc1cccc(C(=O)N2CCOCC2)c1)c1ncn[nH]1 | -3 | 1 | 4 | -4 | 1 | 15
CN(C)C(CNC(=O)CN1C(=O)NC2(CCCC2)C1=O)c1ccccc1 (configuration not stated) | -4 | -22 | 48* | -8 | 1 | 9
Cc1ccc(S(=O)(=O)N2CCCCC2)cc1C(=O)N1CCN(c2ccccn2)CC1 | -9 | -1 | 2 | -2 | 4 | 6
COc1cc(OC)c(OC)cc1CNCCSc1nnnn1C | 1 | 5 | -8 | -8 | 19* | 11
O=C(Nc1ccc2c(c1)OCO2)c1ccc2sc([C@@H]3O[C@H](CO)[C@@H](O)[C@H]3O)nc2c1 | 0 | 3 | -9 | -2 | 0 | 4
C=CCn1c(CCC(=O)Nc2ccc(C)c(Cl)c2)nnc1SCC(=O)Nc1ccccc1C | -1 | 1 | 7 | -2 | 16* | 7
O=C(NNS(=O)(=O)c1ccccc1)c1cccs1 | 4 | 5 | 1 | -6 | 11 | 12
O=C(NCC1CCCO1)c1cccc2c1C(=O)c1ccc(N3CCC(Cc4ccccc4)CC3)cc1S2(=O)=O (configuration not stated) | 12 | -23 | 38* | 17* | 17* | -3
CC1(c2ccc(OC(F)F)cc2)NC(=O)N(CC(=O)NC2CCCCC2)C1=O (configuration not stated) | -19 | 5 | -12 | 10 | 3 | 18
O=C(CCc1nc2ccccc2c(=O)[nH]1)Nc1nnc(SCc2ccccc2F)s1 | -5 | -27 | 49* | -8 | 1 | 2
COC(=O)c1ccc(C)c(NC(=O)CN2C(=O)c3ccccc3S2(=O)=O)c1 | 11 | 4 | -5 | -3 | 0 | -9
CCOC(=O)Cn1nc(C)c(NC(=O)CCc2ccc(OC)cc2)c1C | -7 | 17 | -13 | -8 | 17* | 16
N#CC(c1cccc(Cl)c1)c1ccc2c(C(F)(F)F)cc(C(F)(F)F)nc2n1 (configuration not stated) | 31* | -8 | 29 | 3 | 12 | -7
CCNC(=O)COC(=O)c1cc(C)nc2ccccc12 | 2 | 9 | 10 | -5 | 1 | 3
